High-throughput results: PubChem, National Center for Advancing Translational Sciences (NCATS)
Pf growth 96h = P. falciparum growth inhibition at 96 hour, primary screen for plastid delayed-death inhibitors. P. falciparum luciferase reporter growth, 96 h. Potency, µM (series often up to 28.7 µM), for inactives: at the highest dose activity change, negative = inhibition, most hits filed as inhibitors. 320,000 compounds, 6.9% hits. AID 504834; further: potency means the concentration at half of the fitted maximal effect; on the % scale 0 is the no-effect control and ±100 the full control effect
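Infected RBCs, 2% Hct / 0.05% parasitemia final; luciferase-reporter P. falciparum; cpd 96 h, 37 C, 5% CO2; luciferase detection reagent; luminescence.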
Cycloheximide cs = counter-screen for Shiga toxin inhibitors: cycloheximide protein synthesis inhibition | 300,000 compounds, 12% hits | cell reporter, cycloheximide protein synthesis inhibition counterscreen | max response, %; in the data active means max response mostly above about 13%, no sharp cut-off; inactive means mostly below about 14%; further: read at 38.3 µM for the half of the compounds with a filed dose; 0% is about no effect
NS1 inh = blocks influenza NS1 protein function; Potency, µM (titrated, usually from 46.1 µM), for inactives: at the top dose activity, positive = more growth; 270,000 compounds, 0.4% hits; AID 2326; calls by dose curve; further: potency means the concentration at half of the fitted maximal effect; actives are rising curves; nearly all actives have a fitted effect of over 50% in size
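Recovery from NS1-induced slow growth read by OD600 in budding yeast switched to galactose assay medium (pH 6.0, -URA) at 1:100 dilution. Compound 23 nl per well; the matching strain lacking NS1 serves as control.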
Sm TGR block = inhibitors of Schistosoma mansoni thioredoxin glutathione reductase | Q962Y6 | purified TGR, DTNB reduction, TNB absorbance 405 nm | Potency, µM (titrated, usually from 114 µM), for the others: at the top dose activity change, negative = inhibition, usual class: inhibitors | 360,000 compounds, 3% hits | AID 485364; further: potency means the concentration at half of the fitted maximal effect; on the % scale 0 is the no-effect control and ±100 the full control effect; nearly all actives have a fitted effect of over 60% in size
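TGR 20 nM + NADPH 100 uM (dispensed conc.), cpd preinc 15 min RT; start with NADPH (500 uM addition) then DTNB (15 mM addition). Kinetic TNB absorbance, 405 nm filter. Four-parameter Hill fit across titration.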
Pf growth 48h = inhibits P. falciparum growth in the first generation, 48 h | P. falciparum luciferase growth in erythrocytes, 48 h | Potency, µM (highest dose often 28.7 µM), inactives show at the highest dose activity change, negative = inhibition, most hits filed as inhibitors | 310,000 compounds, 5.9% hits; further: potency means the concentration at half of the fitted maximal effect; on the % scale 0 is the no-effect control and ±100 the full control effect
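Parasite viability was followed by luminescence of a genomically integrated firefly luciferase. Cultures held 0.1% parasitemia at 2% hematocrit (final), incubated under 5% CO2 at 37 C.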
Shiga inhibitor = Shiga toxin inhibition | Vero cells, Shiga toxin protein synthesis inhibition reporter | inhibition, % at 38.7 µM | 290,000 compounds, 9.2% hits | AID 2315; in the data active means inhibition mostly above about 28%, no sharp cut-off; inactive means mostly below about 43%; further: 0% is about no effect
The depositor's hits bear a star; ? = inconclusive; / = not tested or not shown; [ ] = remark or other dose. Most compounds without a hit are left out; they make up all but 21% or so of the library. Unless noted, the call rests on the fitted dose curve; in most records, active means well fitted curve in the direction sought with a large enough effect; inconclusive means small, poorly fitted or top-dose-only effect, or another doubt; inactive means no such curve, though single readings can be large; an effect the other way counts as inactive or inconclusive.

SMILES	Pf growth 96h	Cycloheximide cs	NS1 inh	Sm TGR block	Pf growth 48h	Shiga inhibitor
C/C(=N\NC(=O)c1ccccn1)c1ccc(Cl)cc1	9.4%	32.8*	-31.0%	-4.1%	-7.1%	52.9*
CCOC(=O)CSc1nc2ccccc2n2cnnc12	4.8%	7.3	1.5%	50.1µM*	12.1%	-5.3
CN(C)C(CNC(=O)c1cccs1)c1cccnc1 (centres undefined)	7.6%	0.5	-4.0%	0.1%	5.5%	1.9
COc1ccc(-n2c(C)cc(C(=O)NC3CCCCC3)c2C)cc1	?	58.1*	-3.1%	-10.2%	?	94.3*
CCC[C@@H]1CC2=CC(=O)CC[C@]2(C)[C@H]2CC[C@@]3(C)[C@@H](CC[C@@]34CCC(=O)O4)[C@H]12	/	-9.2	/	/	/	-6.2
CC1CCc2nn(CC(=O)NCc3ccc(F)cc3)cc2C1 (centres undefined)	9.28µM*	-2.6	9.8%	-0.1%	-2.5%	-4.8
Cc1ccc(C)c(N(C(=O)Cn2nnc3ccccc32)C(C(=O)NCc2ccco2)c2ccncc2)c1 (centres undefined)	?	-5.5	0.4%	-30.6%	?	-27.3
COc1cccc(CN2CC(C(=O)NCCCc3ccncc3)CCC2=O)c1 (centres undefined)	11.7µM*	-3.8	4.2%	-19.7%	11.3%	-9.6
Cc1ccc(Cl)cc1C1=CC(=O)C[C@H](c2ccc(F)cc2)C1	?	/	/	2.9%	-23.5%	/
CCOc1ccc(C(=O)NCC(=O)Nc2ccncc2)cc1OCC	29.8%	/	/	-3.5%	16.1%	/
COc1cc(C(=O)OCC(=O)NCCCc2ccccc2)ccc1OCC(C)C	5.86µM*	-2.1	12.6%	-15.7%	?	-13.9
Cc1cc(/C=C2\SC(=S)NC2=O)c(C)n1-c1ccc(O)cc1	410.4%	38.4*	?	-26.7%	9.28µM*	51.7*
O=C(CCS(=O)(=O)c1cccs1)NC1CCCCCC1	?	30.7*	-0.3%	6.0%	88.9%	115.3*
O=C(CN1C(=O)C(=O)N(C2CCCC2)C1=O)Nc1ccc(Cl)cc1C(F)(F)F	8.9%	/	/	4.0%	-19.4%	/
O=C(Nc1cccc([N+](=O)[O-])c1)NC1CCCCCCC1	-17.3%	32.3*	-97.8%	?	38.2%	81.3*
CCOc1ccccc1NC(=O)CSc1ccc([N+](=O)[O-])cc1	2.33µM*	-0.5	/	-25.8%	2.94µM*	21.4
CCOC(=O)c1c(C)n(-c2ccc(C)cc2)c2ccc(OCC(O)CNCC3CCCO3)cc12 (centres undefined)	3.29µM*	-8.2	/	-7.9%	?	-11.4
COc1ccc(S(=O)(=O)c2nnn(-c3ccc(C)c(Cl)c3)c2C)cc1	/	/	/	-9.7%	/	/
COc1cc2c(C#N)c(N3CCN(c4ccccc4OC)CC3)nc(N)c2c(N)n1	8.28µM*	25.3	-42.1%	-6.4%	2.08µM*	16.8
Cc1c(C(=O)Nc2ccc3c(c2)CCC3)cccc1[N+](=O)[O-]	?	95.5*	1.5%	7.7%	104.6%	125.3*
CCOC(=O)c1cc(S(=O)(=O)N2CCN(Cc3ccccc3)CC2)cn1C	?	0.6	-14.9%	9.8%	11.8%	-3.5
CC(=O)c1ccc(NC(=O)CN(c2c(C)cccc2C)S(C)(=O)=O)cc1	?	23.1*	4.0%	-10.8%	27.3%	98.5*
Cc1ccc(C(=O)N/C(=C\c2ccc(-c3cc(Cl)ccc3Cl)o2)C(=O)NCc2cccnc2)cc1	?	42.0	-34.1%	-3.9%	25.2%	87.7
O=C(NC1CC1)c1ccc(NS(=O)(=O)c2ccc(F)cc2)cc1	34.8%	/	/	0.0%	1.0%	/
O=C(Nc1nc(-c2ccccc2)cs1)c1ccc2c(c1)S(=O)(=O)c1ccccc1C2=O	32.8%	-1.9	-0.3%	-19.1%	20.5%	-15.6
SMILES	Pf growth 96h	Cycloheximide cs	NS1 inh	Sm TGR block	Pf growth 48h	Shiga inhibitor
O=C(C1CC1)N1CCN(c2nc3ccc(F)cc3s2)CC1	/	/	/	10.1%	/	/
Cc1ccc(S(=O)(=O)Nc2cc(C)c(O)c(S(=O)(=O)c3ccc(C)cc3)c2)cc1	?	-3.9	?	44.7µM*	?	11.3
CCN(CC)S(=O)(=O)c1ccc(N2CCOCC2)c(NC(=O)C2CCCO2)c1 (centres undefined)	8.28µM*	-2.3	-1.7%	-2.4%	?	-3.3
S=C(Nc1ccccc1)N1CCCCC1	0.6%	6.2	0.3%	5.4%	38.7%	17.6
CC(=O)Nc1ccc(NC(=O)COC(=O)CCc2nc3ccccc3s2)cc1	27.3%	6.3	/	4.0%	7.5%	-13.1
COc1cccc2c1[C@H](CO)N1[C@H](C#N)[C@@H]3C[C@H](C(=O)O)[C@@H]([C@@H]1C2)N3C	/	/	0.0%	/	/	/
COc1cccc(C(=O)CN2CCN(S(=O)(=O)c3cccc([N+](=O)[O-])c3)CC2)c1	0.415µM*	1.9	0.3%	17.8µM*	-2.2%	-4.0
COc1cc([N+](=O)[O-])ccc1NC(=O)CCCOc1cccc(C)c1C	2.94µM*	5.7	-2.9%	-1.9%	7.8%	-9.4
COc1ccc(CN2CCOCCOCCOCCOCCOCC2)cc1	15.1%	-1.6	1.4%	32.3%	12.4%	-10.7
CC(C)CC(=O)Nc1ccc(C(=O)COC(=O)C2=COCCO2)cc1	21.0%	/	/	3.5%	2.6%	/
COc1ccccc1NS(=O)(=O)c1cc2c3c(c1)CCN3C(=O)CC2	-11.6%	/	/	4.4%	-11.8%	/
O=C(O)c1ccc2c(c1)C(=O)N(c1ccc(Nc3ccccc3)cc1)C2=O	-20.9%	-3.8	10.9%	-10.5%	-18.4%	-5.7
CC1CCCCC1NCc1cccc([N+](=O)[O-])c1 (centres undefined)	24.7%	12.0	1.4%	/	-3.2%	41.7*
O=C(NCc1cc(C(F)(F)F)cc(C(F)(F)F)c1)C1CC(c2cccc([N+](=O)[O-])c2)=NO1 (centres undefined)	?	4.4	-9.5%	7.8%	-1.6%	-6.1
Cc1ccc(NC2=CC(=O)CC(c3ccccc3)C2)cc1 (centres undefined)	?	-2.0	-3.1%	0.0%	?	-2.2
CN(C)CCn1c(=O)n(-c2cccc(Cl)c2)c(=O)c2c3c(sc21)CCCCC3	?	-3.5	-3.0%	6.3%	13.1µM*	-10.1
C=CC(C)(C)O[C@@H]1O[C@H](CO)[C@@H](O)[C@H](O)[C@H]1O	41.6%	/	/	12.0%	74.4%	/
Nc1nc(NS(=O)(=O)c2ccc(Cl)cc2)nn1-c1ccccc1	43.2%	-1.8	-2.5%	-4.5%	10.8%	10.5
Cc1cccc(CS(=O)(=O)c2cn(CC(=O)N3CCOCC3)c3ccccc23)c1	-28.9%	11.4	-8.7%	-3.4%	-11.9%	20.9
Cc1cc(NS(=O)(=O)c2ccc(NC(=O)/C=C/c3ccccc3)cc2)no1	-7.0%	-2.4	11.8%	-8.7%	21.2%	-9.5
COC(=O)c1cc(-c2ccc(Br)cc2)c2c(=O)n(C)c(=O)n(C)c2n1	5.86µM*	-3.7	-6.1%	5.2%	-10.6%	-5.4
COc1ccc(C2C3=C(CCCC3=O)N(CC(=O)O)C3=C2C(=O)CCC3)cc1Cl	-17.3%	-1.5	18.8%	50.1µM*	37.0%	-7.8
O=C1OCC(c2ccc(Cl)s2)=C1c1ccccc1[N+](=O)[O-]	-4.2%	7.5	0.0%	2.6%	3.2%	2.2
Cc1cc(NS(=O)(=O)c2ccc(NC(=O)COc3cc(C)c(Br)cc3C(C)C)cc2)no1	/	/	/	-0.3%	/	/
CC(C)c1ccc(N(C(=O)c2snc(C(N)=O)c2N)C(C(=O)NC2CCCC2)c2ccncc2)cc1 (centres undefined)	4.8%	15.2*	-3.4%	-0.4%	?	27.0
